Compound activity: PubChem BioAssay, National Center for Advancing Translational Sciences (NCATS)
SMN2 splice up – SMN2 splice variant enhancement; Potency, µM (highest dose often 46.1 µM), inactives show top-dose activity change, positive = activation, actives largely listed as activators; HEK293 SMN2-luciferase splicing reporter, luminescence, 30-36 h; 210,000 compounds, 2.8% hits; note: % of control where 0% means no effect; nearly all actives have a fitted effect of over 55% in size
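qHTS luciferase splicing reporter: luminescence rises when SMN2 exon 7 is included in transfected HEK293 cells. Compound exposure lasted 30-36 h at 37C, with 4.5 mM final sodium butyrate as control, followed by a ONE-Glo read.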
Rab9 promoter act – activates the Rab9 promoter. Huh7 Rab9 promoter-luciferase reporter, luminescence, 24 h. Potency, µM (doses to about 9.22 µM), for inactives: at the highest dose activation, negative = inhibition, hits mostly activators. 320,000 compounds, 2.8% hits. AID 485297; note: % of control where 0% means no effect; nearly all actives have a fitted effect of over 60% in size
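Luminescence read-out: Huh7 cells stably expressing Rab9-luciferase, treated 24 h with compound at 37 °C, then lysed with luciferase reagent for 10 min at ambient before reading.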
FLuc modulator – counter-screen for miR-21 project: firefly luciferase inhibitors or activators. Potency, µM (doses to about 57.5 µM), for inactives: at the highest dose activity change, negative = inhibition, most hits filed as inhibitors. 360,000 compounds, 6.9% hits. P08659. AID 588342. purified FLuc, Km substrates, luminescence inhibition;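 note: plate controls were vehicle for no effect and reference inhibitor for full effect; nearly all actives have a fitted effect of over 55% in size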
Target sequence (P08659 whole entry, looked up): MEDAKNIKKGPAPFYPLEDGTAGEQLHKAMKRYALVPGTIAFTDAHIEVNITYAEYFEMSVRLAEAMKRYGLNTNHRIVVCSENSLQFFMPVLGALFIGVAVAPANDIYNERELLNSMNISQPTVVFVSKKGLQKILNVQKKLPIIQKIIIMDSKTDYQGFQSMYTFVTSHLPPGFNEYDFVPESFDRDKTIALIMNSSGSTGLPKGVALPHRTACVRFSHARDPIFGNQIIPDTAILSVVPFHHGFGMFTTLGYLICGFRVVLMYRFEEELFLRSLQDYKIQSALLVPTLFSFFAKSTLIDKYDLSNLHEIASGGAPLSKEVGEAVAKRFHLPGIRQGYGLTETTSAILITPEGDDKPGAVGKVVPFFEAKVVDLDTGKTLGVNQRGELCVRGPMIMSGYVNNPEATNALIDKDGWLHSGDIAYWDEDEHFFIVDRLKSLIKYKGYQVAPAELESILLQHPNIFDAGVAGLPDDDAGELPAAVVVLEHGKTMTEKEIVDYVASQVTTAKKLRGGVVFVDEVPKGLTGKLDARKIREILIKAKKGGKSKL
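Biochemical qHTS of compounds, final roughly 60 µM downward over six points, against 10 nM purified firefly luciferase using Km concentrations of substrates (10 uM D-luciferin, 10 uM ATP) in Tris acetate pH 7.5 buffer; luminescence output.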
NPC1 promoter act – activators of NPC1 promoter. Huh7 NPC1 promoter luciferase reporter, 24 h. Potency, µM (titrated, usually from 9.22 µM), for inactives: at the highest dose activation, actives largely listed as activators. 320,000 compounds, 2.4% hits; note: % of control where 0% means no effect; nearly all actives have a fitted effect of over 60% in size
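Stably transfected Huh7 (NPC1 promoter→luciferase), 1500 cells/well in Opti-MEM + 10% FBS, 2 h settle, then compound 24 h at 37 °C. Luminescence after 10 min with Amplite reagent.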
ELG1 DNA repair – blocks ELG1-dependent DNA repair in HEK293T cells. HEK293T ELG1-luciferase reporter, luminescence, 16 h; DNA damage induced by 5-fluorouridine. Potency, µM (titrated, usually from 46.1 µM), without a hit: top-dose activity change, negative = inhibition, usual class: inhibitors. 330,000 compounds, 2.3% hits. AID 504467; note: % is set by controls: 0 for no effect and ±100 for the full control effect; nearly all actives have a fitted effect of over 55% in size
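Reporter activity after DNA damage by 5-fluorouridine is monitored. Compound-treated cells incubate 16 hr at 37 °C, then ONE-Glo is added for 30 min before luminescence reading.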
ELG1 genotox – induces genotoxicity in HEK293T cells with luciferase-tagged ELG1; HEK293T ELG1-luciferase reporter, luminescence, 16 h; Potency, µM (highest dose often 46 µM), for the others: top-dose activity change, positive = activation, usual class: activators; 330,000 compounds, 1.3% hits; AID 504466; note: % of control where 0% means no effect; nearly all actives have a fitted effect of over 60% in size
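HEK293T cells expressing luciferase-tagged ELG1 were treated with compound or DMSO for 16 hr at 37°C. Luciferase activity was then read after 30 min with ONE-Glo at room temperature; rising signal flags genetic stress.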
Numbers without * were called inactive; u = inconclusive; x = not tested or not shown. This is a sample that favours compounds with a hit; in the whole collection about 9.2% have one here. Calls come from the whole dose curve; as a rule, active = well fitted curve in the direction sought with a large enough effect; inconclusive = small, poorly fitted or top-dose-only effect, or another doubt; inactive = no such curve, though single readings can be large; an effect the other way counts as inactive or inconclusive. Potency is the fitted concentration of half-maximal effect.

SMILES | SMN2 splice up | Rab9 promoter act | FLuc modulator | NPC1 promoter act | ELG1 DNA repair | ELG1 genotox
C=CCn1c(SCC(=O)Nc2c(C)n(C)n(-c3ccccc3)c2=O)nnc1-c1cccnc1 | x | x | x | x | 13% | 3%
O=C(COC(=O)CCN1C(=O)/C(=C\C=C\c2ccccc2)SC1=S)Nc1cc(F)ccc1F | -14% | -7% | 13µM* | -2% | u | 3%
O=C(Nc1ccccc1C(=O)N/N=C/c1ccco1)c1ccc(Cl)cc1 | 1% | 2% | 2.1µM* | 12% | -6% | 1%
CC(c1ccco1)N(C(=O)c1ccccc1F)c1ccccn1 (centres undefined) | 7% | 0% | -2% | -4% | 13% | -1%
CCc1ccc(OCC(=O)Nc2c(C(=O)c3ccccc3)oc3ccccc23)cc1 | 25% | x | 3% | x | x | x
Cc1ccccc1NC(=O)CSc1nc(-c2cccs2)nc2cc(=O)[nH]n12 | x | -3% | 5% | 2% | x | x
CCC(CC)NC(=O)Nc1ccc(F)c(Cl)c1 | 13% | -4% | -5% | 3% | u | -12%
O=C(Cn1nnnc1-c1ccccc1F)Nc1ccc(OC(F)(F)F)cc1 | 8% | x | -6% | x | x | x
Cc1sc(=NC(=O)c2ccco2)n(C)c1-c1ccc(Cl)cc1 | 24% | 2.8µM* | 5.4µM* | 2.5µM* | u | 11%
O=C(Nc1ccc2c(c1)CCC2)Nc1ccccc1F | x | 0.63µM* | 0.67µM* | 0.45µM* | u | 0.41µM*
O=C(Cc1ccccc1)c1ccc(Cl)cc1 | x | 0% | u | -2% | 3% | 4%
Cn1ncc(C(N)=O)c1NC(=S)NC(=O)c1ccc(Br)o1 | 19% | -1% | 2% | 0% | 7% | 0%
Cc1cnc(CNC(=O)c2ccc3oc(Cc4ccc(Cl)cc4)nc3c2)cn1 | x | 0% | -4% | 0% | u | -8%
CCCCCCCCCCCCCCCCOCC(CO)OC(C)=O (centres undefined) | 3% | x | x | x | x | x
COc1ccc(-n2nc3cc(C)c(NC(=O)C(C)C)cc3n2)cc1 | 2.8µM* | 0.32µM* | 0.21µM* | 0.32µM* | u | u
COc1ccc(/C=C/C(=O)c2ccccn2)cc1 | 8% | 0.89µM* | 0.38µM* | 4µM* | u | u
Cc1ccc(OCc2cc(C(=O)NCCn3cccn3)no2)cc1C | x | 13% | u | 12% | u | 5%
O=C(CSC1=NCCS1)Nc1ccc(S(=O)(=O)NC2CCCCC2)cc1 | 14% | -5% | -2% | -3% | 0% | -3%
O=C(c1ccc(CS(=O)Cc2ccc(Cl)cc2)o1)N1CCN(c2ccc(F)cc2)CC1 (centres undefined) | x | 0% | 1% | 0% | 23µM* | -10%
Cc1ccc(NC(=O)c2cnccn2)cc1 | 6.3µM* | 3.2µM* | u | 2.5µM* | u | u
N#C/C(=C/c1ccc(Sc2nc3ccccc3[nH]2)o1)c1cccc(F)c1 | -54% | 8% | -2% | 3% | 18µM* | -1%
CCOc1ccc2nc(N3CCC(C(=O)N4CCN(C5CCCCC5)CC4)CC3)sc2c1 | -16% | 2% | -19% | 11% | u | 4%
O=C(NCCCn1cccn1)c1cc(COc2ccc(F)cc2Cl)on1 | x | 17% | 17µM* | 16% | u | -3%
Cc1ccc(NC(=O)Cc2nc(CSc3nnc(-c4ccc5c(c4)OCO5)o3)cs2)cc1 | 1% | u | 8.5µM* | u | u | 4%
O=C(Nc1ccc(SC(F)(F)F)cc1)c1ccccn1 | 2.2µM* | 1.4µM* | 0.85µM* | u | u | 2.3µM*
SMILES | SMN2 splice up | Rab9 promoter act | FLuc modulator | NPC1 promoter act | ELG1 DNA repair | ELG1 genotox
CCc1nnc(NC(=O)C2Cc3ccccc3CN2S(=O)(=O)CC)s1 (centres undefined) | 5% | -4% | -4% | -2% | 3% | -9%
CCCCc1ccc(NC(=O)c2ccc(NS(C)(=O)=O)cc2)cc1 | -6% | -3% | -13% | -3% | -3% | -2%
CN(C)c1ccc(CNc2ncc(Br)cc2Br)cc1 | 17% | 7% | 19µM* | 19% | u | 11%
COc1ccc(NC(=S)N2CCN(c3ccc([N+](=O)[O-])cc3)CC2)cc1OC | -29% | -4% | -12% | -12% | 13µM* | 0%
Cc1nc2c(-c3ccc(F)cc3)c(C)nn2c(N2CCOCC2)c1C | -30% | 1% | -3% | 1% | u | -7%
O=C(CN1C(=O)c2ccccc2S1(=O)=O)c1ccc2c(c1)OCCO2 | x | -47% | 5.4µM* | -37% | u | -12%
COc1cc2nc(CN3CCN(S(=O)(=O)c4ccccc4C(F)(F)F)CC3)[nH]c(=O)c2cc1OC | x | x | x | x | u | -7%
CCOc1ccc(-n2nc3cc(C)c(NC(=O)CC)cc3n2)cc1 | -10% | x | u | x | x | x
O=C1CCc2cc(S(=O)(=O)NCc3ccc(F)cc3)cc3c2N1CC3 | x | 11% | -2% | -2% | 5% | -1%
NC(=O)[C@H]1CC2(CC(c3cccc(NC(=O)COc4ccc(Cl)cc4)c3)=NO2)CN1C(=O)Cc1ccc([N+](=O)[O-])cc1 (some centres undefined) | x | -34% | 9.5µM* | -35% | 2.1µM* | -14%
CC1(c2ccc(OC(F)F)cc2)NC(=O)N(CC(=O)NCCC2=CCCCC2)C1=O (centres undefined) | x | 2% | 8% | -3% | -6% | -2%
CCOC(=O)c1ccc(NC(=O)C2C3CCCCC32)cc1 (centres undefined) | x | u | 15µM* | u | u | 23%
Cc1occc1C(=O)N/N=C/c1ccc(OCc2ccccc2)cc1 | x | 2.8µM* | u | u | u | u
O=C(CN(Cc1ccco1)C(=O)c1cc(=O)[nH]c2ccccc12)Nc1ccccc1Br | -23% | -3% | 6% | -3% | 21µM* | -4%
Fc1ccc(CSc2ncnc3ccccc23)cc1 | -11% | -2% | -17% | -2% | u | -11%
COC(=O)c1ccccc1-c1ccc(C=O)o1 | x | -2% | -1% | -1% | -8% | 1%
CCOC(=O)CCNC(=O)N1CCCC(Cc2ccccc2)(C(=O)OCC)C1 (centres undefined) | x | -3% | 0% | 0% | -3% | -1%
O=C1Nc2ccccc2C1=Nc1ccc(F)cc1 | x | -3% | 5% | 2% | -1% | 2%
